Holding throughout (assay): DAPPL (digital affinity profiling via proximity ligation, sequencing); 10 mM Tris-HCl pH 7.5, 50 mM NaCl, 1 mM DTT, 4% glycerol, room temperature, 30 min; GST-TFs on glutathione beads, 16-mer random dsDNA library, 0.1% formaldehyde crosslink after washing; high values mean tight binding
The target of one test is T1, FLI1 (Homo sapiens, UniProt Q01543 1-452).
T1 sequence: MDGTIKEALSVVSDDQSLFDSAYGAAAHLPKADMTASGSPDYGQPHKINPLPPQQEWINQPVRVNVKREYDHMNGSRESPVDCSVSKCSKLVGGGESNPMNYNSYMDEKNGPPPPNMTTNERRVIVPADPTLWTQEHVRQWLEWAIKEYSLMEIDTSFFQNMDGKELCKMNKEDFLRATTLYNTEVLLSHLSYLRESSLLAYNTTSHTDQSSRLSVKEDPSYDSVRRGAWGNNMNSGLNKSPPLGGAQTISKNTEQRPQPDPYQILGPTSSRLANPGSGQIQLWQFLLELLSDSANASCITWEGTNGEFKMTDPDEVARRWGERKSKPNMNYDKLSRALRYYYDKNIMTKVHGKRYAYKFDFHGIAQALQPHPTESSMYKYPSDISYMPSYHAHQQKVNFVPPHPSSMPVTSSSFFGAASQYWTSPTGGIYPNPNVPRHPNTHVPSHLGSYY
Conditions: protein: recombinant; tags: N-terminal GST; dsDNA, one strand shown. In outline: (§1)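 Binding signal is each hexamer's read frequency for a factor divided by its frequency in the tag-only sample. The factors were GST-fused human transcription factors from yeast, captured on glutathione beads, DNA-barcoded and pooled with that sample. Pools were incubated with 200 nmole of a random double-stranded 16-mer DNA library in Tris/NaCl/DTT/glycerol buffer at room temperature for 30 min, then washed, crosslinked with 0.1% formaldehyde, proximity-ligated with BsaI/T4 ligase (1 h, 37 °C), PCR-amplified and sequenced on an Illumina NextSeq500.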

The target of another test is T2, ELK1 (Homo sapiens, UniProt P19419 1-428).
T2 sequence: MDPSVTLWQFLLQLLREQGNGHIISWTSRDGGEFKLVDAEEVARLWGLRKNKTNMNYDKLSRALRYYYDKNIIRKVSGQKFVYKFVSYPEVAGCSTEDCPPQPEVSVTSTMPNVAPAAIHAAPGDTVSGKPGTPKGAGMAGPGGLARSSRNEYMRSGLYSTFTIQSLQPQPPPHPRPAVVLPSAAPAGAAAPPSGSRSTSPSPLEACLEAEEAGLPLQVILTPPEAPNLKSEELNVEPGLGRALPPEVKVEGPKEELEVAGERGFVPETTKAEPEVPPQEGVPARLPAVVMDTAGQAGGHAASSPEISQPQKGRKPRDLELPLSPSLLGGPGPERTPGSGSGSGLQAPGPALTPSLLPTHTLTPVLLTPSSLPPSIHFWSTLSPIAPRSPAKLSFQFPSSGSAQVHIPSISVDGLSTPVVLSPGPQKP
The following applies: protein: recombinant; tags: N-terminal GST; dsDNA, one strand shown. Put shortly: as §1

For another test, the target named is T3, GABPA (Homo sapiens, UniProt Q06546 1-454).
T3 sequence: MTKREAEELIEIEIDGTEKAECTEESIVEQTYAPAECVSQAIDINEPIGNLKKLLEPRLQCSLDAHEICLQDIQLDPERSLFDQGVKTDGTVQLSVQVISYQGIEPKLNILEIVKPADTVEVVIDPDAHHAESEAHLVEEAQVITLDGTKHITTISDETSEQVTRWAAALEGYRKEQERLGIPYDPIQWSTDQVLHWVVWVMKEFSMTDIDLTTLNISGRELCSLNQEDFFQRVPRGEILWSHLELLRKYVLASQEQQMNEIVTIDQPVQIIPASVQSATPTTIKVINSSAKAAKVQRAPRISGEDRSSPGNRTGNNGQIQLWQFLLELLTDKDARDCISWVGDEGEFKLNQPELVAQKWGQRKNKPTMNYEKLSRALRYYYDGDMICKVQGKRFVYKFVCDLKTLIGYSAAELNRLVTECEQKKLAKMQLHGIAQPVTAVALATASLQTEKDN
The following applies: protein: recombinant; tags: N-terminal GST; dsDNA, one strand shown. In outline:
as §1

For another test, the target named is T4, ERG (Homo sapiens, UniProt P11308 1-479).
T4 sequence: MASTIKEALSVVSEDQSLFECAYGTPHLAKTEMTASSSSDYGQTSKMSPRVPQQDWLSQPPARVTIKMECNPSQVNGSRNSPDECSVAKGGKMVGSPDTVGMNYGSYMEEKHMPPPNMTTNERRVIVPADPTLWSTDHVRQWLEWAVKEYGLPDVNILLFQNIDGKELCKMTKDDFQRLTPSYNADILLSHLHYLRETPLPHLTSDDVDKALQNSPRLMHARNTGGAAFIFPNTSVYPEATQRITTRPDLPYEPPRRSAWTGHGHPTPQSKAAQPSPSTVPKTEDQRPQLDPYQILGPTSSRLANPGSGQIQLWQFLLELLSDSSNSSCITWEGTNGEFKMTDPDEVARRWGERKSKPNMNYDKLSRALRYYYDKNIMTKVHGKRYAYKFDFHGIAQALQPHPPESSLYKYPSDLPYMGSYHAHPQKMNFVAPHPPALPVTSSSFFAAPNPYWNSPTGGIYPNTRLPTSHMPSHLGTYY
The following applies: protein: recombinant; tags: N-terminal GST; dsDNA, one strand shown. Put shortly: as §1

A further test addresses ELF1 (Homo sapiens, UniProt P32519 1-619). Conditions: protein: recombinant; tags: N-terminal GST; dsDNA, one strand shown. In outline: as §1
The next test concerns the target T5, EHF (Homo sapiens, UniProt Q9NZC4 1-300).
T5 sequence: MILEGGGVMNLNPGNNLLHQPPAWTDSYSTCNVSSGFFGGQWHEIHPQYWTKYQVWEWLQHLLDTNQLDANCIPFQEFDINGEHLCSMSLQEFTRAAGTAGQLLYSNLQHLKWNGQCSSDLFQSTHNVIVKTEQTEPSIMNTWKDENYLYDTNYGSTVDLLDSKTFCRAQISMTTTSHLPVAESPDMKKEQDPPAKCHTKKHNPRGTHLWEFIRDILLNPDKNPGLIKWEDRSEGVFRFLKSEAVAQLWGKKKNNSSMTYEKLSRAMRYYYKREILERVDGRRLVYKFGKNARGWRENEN
Conditions: protein: recombinant; tags: N-terminal GST; dsDNA, one strand shown. Put shortly:
as §1

Another test concerns the target SPI1 (Homo sapiens, UniProt P17947 1-270). The following applies: protein: recombinant; tags: N-terminal GST; dsDNA, one strand shown. In outline: as §1
The target of another test is SPIB (Homo sapiens, UniProt Q01892 1-262). The following applies: protein: recombinant; tags: N-terminal GST; dsDNA, one strand shown. In outline: as §1
For the next test, the target named is T6, ELK3 (Homo sapiens, UniProt P41970 1-407).
T6 sequence: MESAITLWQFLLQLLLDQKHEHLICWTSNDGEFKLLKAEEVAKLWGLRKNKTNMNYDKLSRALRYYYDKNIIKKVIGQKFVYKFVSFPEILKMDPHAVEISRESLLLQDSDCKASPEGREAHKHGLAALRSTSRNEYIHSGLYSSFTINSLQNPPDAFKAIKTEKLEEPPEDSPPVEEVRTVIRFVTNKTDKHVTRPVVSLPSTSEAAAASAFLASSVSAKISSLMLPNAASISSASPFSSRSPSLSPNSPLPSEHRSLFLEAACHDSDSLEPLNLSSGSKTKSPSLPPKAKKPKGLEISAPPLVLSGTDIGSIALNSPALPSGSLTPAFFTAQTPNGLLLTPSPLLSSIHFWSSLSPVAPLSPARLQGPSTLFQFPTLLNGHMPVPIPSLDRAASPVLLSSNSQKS
The following applies: protein: recombinant; tags: N-terminal GST; dsDNA, one strand shown. Put shortly: as §1

Another test has as its target T7, FEV (Homo sapiens, UniProt Q99581 1-238).
T7 sequence: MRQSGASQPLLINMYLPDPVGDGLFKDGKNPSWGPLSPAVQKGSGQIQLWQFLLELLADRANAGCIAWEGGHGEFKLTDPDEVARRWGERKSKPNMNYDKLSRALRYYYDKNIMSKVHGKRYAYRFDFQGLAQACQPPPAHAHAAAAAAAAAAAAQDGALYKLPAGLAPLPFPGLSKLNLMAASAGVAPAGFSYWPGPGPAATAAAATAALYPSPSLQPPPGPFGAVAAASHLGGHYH
Conditions: protein: recombinant; tags: N-terminal GST; dsDNA, one strand shown. Put shortly: as §1

The next test deals with ETV5 (Homo sapiens, UniProt P41161 1-510). The following applies: protein: recombinant; tags: N-terminal GST; dsDNA, one strand shown. Put shortly: as §1
Another test concerns the target HSF1 (Homo sapiens, UniProt Q00613 1-529). Conditions: protein: recombinant; tags: N-terminal GST; chain copies: 3; dsDNA, one strand shown. Put shortly: as §1
The next test deals with T8, SPIC (Homo sapiens, UniProt Q8N5J4 1-248).
T8 sequence: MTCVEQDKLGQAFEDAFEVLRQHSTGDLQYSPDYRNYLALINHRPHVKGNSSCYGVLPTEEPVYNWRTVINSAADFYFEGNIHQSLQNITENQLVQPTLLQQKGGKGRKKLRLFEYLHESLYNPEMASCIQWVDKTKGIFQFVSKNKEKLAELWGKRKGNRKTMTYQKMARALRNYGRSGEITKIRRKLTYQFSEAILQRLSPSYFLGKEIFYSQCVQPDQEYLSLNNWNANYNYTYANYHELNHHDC
Conditions: protein: recombinant; tags: N-terminal GST; dsDNA, one strand shown. Put shortly: as §1

For the next test, the target named is ELF4 (Homo sapiens, UniProt Q99607 1-663). Conditions: protein: recombinant; tags: N-terminal GST; dsDNA, one strand shown. In outline: as §1
The target of a further test is T9, ELK4 (Homo sapiens, UniProt P28324-2 1-405).
T9 sequence: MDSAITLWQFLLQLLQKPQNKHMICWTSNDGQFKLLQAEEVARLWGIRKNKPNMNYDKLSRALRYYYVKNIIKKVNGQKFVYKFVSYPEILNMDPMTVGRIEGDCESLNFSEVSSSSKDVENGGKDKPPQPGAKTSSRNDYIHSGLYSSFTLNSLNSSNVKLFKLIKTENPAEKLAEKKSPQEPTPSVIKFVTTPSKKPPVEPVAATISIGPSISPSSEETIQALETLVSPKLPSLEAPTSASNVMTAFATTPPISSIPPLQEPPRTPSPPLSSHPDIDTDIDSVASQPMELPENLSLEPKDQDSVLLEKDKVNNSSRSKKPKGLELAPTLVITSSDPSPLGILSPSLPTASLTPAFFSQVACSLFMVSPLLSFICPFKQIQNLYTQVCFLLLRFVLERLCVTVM
The following applies: protein: recombinant; tags: N-terminal GST; dsDNA, one strand shown. Put shortly: as §1

Another test has as its target T10, ETV2 (Homo sapiens, UniProt O00321 1-342).
T10 sequence: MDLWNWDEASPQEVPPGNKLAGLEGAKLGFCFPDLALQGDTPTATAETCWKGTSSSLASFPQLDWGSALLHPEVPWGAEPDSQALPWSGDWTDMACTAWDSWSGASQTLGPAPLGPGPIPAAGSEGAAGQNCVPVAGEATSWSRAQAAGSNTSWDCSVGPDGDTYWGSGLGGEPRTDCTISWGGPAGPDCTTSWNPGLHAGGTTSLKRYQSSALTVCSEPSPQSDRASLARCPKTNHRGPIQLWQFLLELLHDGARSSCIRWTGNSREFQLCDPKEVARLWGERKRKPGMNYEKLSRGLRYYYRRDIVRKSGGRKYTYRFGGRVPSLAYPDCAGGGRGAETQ
The following applies: protein: recombinant; tags: N-terminal GST; dsDNA, one strand shown. Put shortly:
as §1

The target of another test is T11, ELF3 (Homo sapiens, UniProt P78545 1-371).
T11 sequence: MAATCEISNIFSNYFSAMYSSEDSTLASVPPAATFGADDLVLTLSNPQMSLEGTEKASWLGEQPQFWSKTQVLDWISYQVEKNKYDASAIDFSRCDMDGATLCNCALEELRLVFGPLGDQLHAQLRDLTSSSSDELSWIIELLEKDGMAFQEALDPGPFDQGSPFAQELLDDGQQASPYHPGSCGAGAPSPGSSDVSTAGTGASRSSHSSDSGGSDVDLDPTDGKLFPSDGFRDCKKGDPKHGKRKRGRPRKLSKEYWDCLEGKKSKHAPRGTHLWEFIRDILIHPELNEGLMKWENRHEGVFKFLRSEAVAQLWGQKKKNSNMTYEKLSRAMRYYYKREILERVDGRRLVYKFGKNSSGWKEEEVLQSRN
Conditions: protein: recombinant; tags: N-terminal GST; dsDNA, one strand shown. Put shortly:
as §1

In a further test the target is CRX (Homo sapiens, UniProt O43186 1-299). The following applies: protein: recombinant; tags: N-terminal GST; dsDNA, one strand shown. In outline: as §1
The target of another test is ETV1 (Homo sapiens, UniProt P50549 1-477). Conditions: protein: recombinant; tags: N-terminal GST; dsDNA, one strand shown. In outline:
as §1

Chain of ELF4 (Q99607 whole entry): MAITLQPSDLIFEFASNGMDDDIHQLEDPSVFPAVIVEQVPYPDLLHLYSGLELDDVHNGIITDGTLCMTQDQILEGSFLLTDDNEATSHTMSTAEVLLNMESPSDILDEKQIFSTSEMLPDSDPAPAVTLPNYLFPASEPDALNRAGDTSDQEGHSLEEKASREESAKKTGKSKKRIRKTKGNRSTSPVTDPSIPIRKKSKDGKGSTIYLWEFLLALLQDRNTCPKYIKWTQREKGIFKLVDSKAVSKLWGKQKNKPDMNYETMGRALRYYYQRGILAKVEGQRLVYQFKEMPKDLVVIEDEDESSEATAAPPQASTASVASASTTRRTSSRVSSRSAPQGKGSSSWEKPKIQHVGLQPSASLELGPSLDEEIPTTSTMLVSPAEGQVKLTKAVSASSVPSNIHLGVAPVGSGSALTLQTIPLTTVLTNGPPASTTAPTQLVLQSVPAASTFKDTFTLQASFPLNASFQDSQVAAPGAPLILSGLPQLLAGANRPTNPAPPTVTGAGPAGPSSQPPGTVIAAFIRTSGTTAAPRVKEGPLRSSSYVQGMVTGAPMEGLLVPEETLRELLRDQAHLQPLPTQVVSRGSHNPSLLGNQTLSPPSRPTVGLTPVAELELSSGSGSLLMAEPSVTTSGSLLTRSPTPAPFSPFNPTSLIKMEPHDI
Chain of ETV5 (P41161 whole entry): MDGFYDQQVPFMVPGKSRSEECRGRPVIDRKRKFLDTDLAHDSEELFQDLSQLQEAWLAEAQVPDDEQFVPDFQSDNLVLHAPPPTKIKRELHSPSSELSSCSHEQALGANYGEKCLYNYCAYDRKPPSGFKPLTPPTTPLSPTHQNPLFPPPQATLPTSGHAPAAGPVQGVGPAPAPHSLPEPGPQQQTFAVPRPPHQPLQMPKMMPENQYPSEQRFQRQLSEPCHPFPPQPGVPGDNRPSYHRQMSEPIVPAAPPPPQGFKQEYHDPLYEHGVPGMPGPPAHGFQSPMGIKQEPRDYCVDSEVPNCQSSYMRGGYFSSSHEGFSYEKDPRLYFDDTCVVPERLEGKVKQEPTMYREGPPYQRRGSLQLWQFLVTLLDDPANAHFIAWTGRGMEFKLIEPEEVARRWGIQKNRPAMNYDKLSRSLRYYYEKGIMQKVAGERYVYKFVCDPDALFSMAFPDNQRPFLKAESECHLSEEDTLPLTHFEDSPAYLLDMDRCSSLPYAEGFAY
Chain of ELF1 (P32519 whole entry): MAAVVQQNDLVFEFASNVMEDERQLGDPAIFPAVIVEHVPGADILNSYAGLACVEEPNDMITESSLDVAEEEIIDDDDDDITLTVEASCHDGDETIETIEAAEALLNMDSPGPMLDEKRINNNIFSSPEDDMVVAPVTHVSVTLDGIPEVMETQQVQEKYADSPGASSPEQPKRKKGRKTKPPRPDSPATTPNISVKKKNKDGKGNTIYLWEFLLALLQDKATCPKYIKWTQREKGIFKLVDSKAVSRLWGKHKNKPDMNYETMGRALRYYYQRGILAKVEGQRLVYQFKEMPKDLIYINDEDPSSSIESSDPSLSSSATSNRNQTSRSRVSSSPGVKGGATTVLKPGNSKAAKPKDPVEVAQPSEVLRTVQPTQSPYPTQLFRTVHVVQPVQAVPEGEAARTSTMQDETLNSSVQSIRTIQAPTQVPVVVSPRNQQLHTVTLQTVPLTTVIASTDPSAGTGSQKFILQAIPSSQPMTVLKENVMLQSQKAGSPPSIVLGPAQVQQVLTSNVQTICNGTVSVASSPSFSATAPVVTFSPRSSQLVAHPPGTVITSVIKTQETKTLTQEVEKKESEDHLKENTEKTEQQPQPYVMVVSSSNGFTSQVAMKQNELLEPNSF
Chain of HSF1 (Q00613 whole entry): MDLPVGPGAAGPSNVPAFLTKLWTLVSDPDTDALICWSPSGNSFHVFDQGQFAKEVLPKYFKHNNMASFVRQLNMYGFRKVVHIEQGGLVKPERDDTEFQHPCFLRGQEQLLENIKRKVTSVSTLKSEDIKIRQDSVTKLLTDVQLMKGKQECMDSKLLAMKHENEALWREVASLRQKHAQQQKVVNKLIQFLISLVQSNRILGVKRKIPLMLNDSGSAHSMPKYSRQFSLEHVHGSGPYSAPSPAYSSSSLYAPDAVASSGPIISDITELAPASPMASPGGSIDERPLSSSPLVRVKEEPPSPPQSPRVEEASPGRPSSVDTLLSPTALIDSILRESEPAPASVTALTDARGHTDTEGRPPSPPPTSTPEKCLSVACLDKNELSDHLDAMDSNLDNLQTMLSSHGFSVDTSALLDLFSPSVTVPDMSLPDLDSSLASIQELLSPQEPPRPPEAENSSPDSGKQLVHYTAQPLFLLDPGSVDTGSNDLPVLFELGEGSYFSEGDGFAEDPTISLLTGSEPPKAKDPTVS
Chain of ETV1 (P50549 whole entry): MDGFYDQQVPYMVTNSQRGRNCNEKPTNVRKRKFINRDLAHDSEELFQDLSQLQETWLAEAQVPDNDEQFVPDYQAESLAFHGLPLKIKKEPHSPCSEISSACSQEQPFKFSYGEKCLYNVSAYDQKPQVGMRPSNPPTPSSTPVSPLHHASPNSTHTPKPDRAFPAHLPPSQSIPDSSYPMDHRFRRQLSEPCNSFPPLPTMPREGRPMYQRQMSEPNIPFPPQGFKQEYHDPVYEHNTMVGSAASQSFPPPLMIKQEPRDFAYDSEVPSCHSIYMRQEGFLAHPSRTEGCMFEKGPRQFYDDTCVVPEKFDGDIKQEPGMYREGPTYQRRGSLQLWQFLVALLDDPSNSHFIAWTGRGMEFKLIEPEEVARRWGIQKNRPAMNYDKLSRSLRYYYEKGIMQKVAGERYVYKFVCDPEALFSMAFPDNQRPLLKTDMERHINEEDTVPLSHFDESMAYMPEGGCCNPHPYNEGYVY
Chain of SPIB (Q01892 whole entry): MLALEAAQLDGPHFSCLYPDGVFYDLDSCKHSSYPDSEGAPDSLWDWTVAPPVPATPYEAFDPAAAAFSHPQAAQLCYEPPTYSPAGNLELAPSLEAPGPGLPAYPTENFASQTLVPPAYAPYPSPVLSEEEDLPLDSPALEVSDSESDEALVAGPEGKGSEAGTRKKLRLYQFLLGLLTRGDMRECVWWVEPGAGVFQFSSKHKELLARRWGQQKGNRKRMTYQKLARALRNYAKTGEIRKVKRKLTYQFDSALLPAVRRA
Chain of CRX (O43186 whole entry): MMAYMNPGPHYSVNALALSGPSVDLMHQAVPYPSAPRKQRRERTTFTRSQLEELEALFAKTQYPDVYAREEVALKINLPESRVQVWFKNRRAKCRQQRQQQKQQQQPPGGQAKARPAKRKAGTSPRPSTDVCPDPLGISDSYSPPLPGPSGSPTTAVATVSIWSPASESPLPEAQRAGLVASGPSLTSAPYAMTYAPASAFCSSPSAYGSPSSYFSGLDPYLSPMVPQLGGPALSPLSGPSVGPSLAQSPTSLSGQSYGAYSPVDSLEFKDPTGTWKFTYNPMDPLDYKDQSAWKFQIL

For the sequence CCGCAA, the binding signal was 1.27 fold enrichment (6-mer frequency, TF over GST control) with FLI1; 1.3 fold enrichment (6-mer frequency, TF over GST control) with ELK1; 1.36 fold enrichment (6-mer frequency, TF over GST control) in the test with GABPA; 1.28 fold enrichment (6-mer frequency, TF over GST control) with ERG; 1.31 fold enrichment (6-mer frequency, TF over GST control) in the test with ELF1; 1.34 fold enrichment (6-mer frequency, TF over GST control) in the test with EHF. Further, the binding signal in the test with SPI1 was 1.45 fold enrichment (6-mer frequency, TF over GST control); with SPIB, 1.28 fold enrichment (6-mer frequency, TF over GST control); with ELK3 it was 1.34 fold enrichment (6-mer frequency, TF over GST control); with FEV it was 1.29 fold enrichment (6-mer frequency, TF over GST control); in the test with ETV5 it was 1.3 fold enrichment (6-mer frequency, TF over GST control); in the test with HSF1, 1.07 fold enrichment (6-mer frequency, TF over GST control). The binding signal with SPIC is 1.42 fold enrichment (6-mer frequency, TF over GST control); in the test with ELF4, 1.31 fold enrichment (6-mer frequency, TF over GST control); in the test with ELK4 it was 1.36 fold enrichment (6-mer frequency, TF over GST control); with ETV2, 1.35 fold enrichment (6-mer frequency, TF over GST control); with ELF3 it was 1.39 fold enrichment (6-mer frequency, TF over GST control); with CRX, 1.01 fold enrichment (6-mer frequency, TF over GST control). For the same sequence, the binding signal with ETV1 was 1.38 fold enrichment (6-mer frequency, TF over GST control).
